For 23 compounds, inhibition results are on record in PubChem BioAssay AID1520 (The Scripps Research Institute Molecular Screening Center, 2009).

This is one part of the list. Calls of active or inactive are those of the source.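 How the source made its calls: active means cell growth inhibition above the hit limit set in the earlier mutant JAK2 cell screen (cut at about 27% in these data); inactive means the rest.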

A short description of the experiment: growth loss in parental Ba/F3 cells – cell-based, murine pro-B, CellTiter-Glo luminescence, counter-screen for JAK2V617F inhibitor project (AID 1520).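 Further: plate controls were DMSO-treated cells for no effect and JAK Inhibitor I control wells for full effect.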 To be noted: Ba/F3 parental viability, at 5.6 µM, hits give high values, cells kept alive by added IL-3.
Broadly, the inhibition is the relative decrease from the control value, in per cent. Consider `c1ccc2c(c1)CSc1sccc1C2=C1CCNCC1`, for which the inhibition is 0.77% (inactive).
As for `CN(Cc1ccc2nsnc2c1)Cc1nc(Cc2cccc(F)c2)no1`, the figure is -7.97% (inactive); as for `Cc1ccc(NC(=S)N(CCCN2CCC(C)CC2)Cc2ccco2)cc1`, 28.7% (active); as for `O=C(CCl)Nc1ccc(Sc2ccc(NC(=O)CCl)cc2)cc1`, 47.3% (active).
To `Cc1cccc(NC(=O)c2ccc([N+](=O)[O-])o2)c1` belongs 10.6% (inactive); to `COc1ccccc1N1CCN(Cc2ccc(OC)c3ccccc23)CC1`, -5.1% (inactive).
On to `CCn1c(/C=C/c2ccc([N+](=O)[O-])o2)nc2ccccc2c1=O`, for which the inhibition was 106% (active).
Regarding `COc1ccc(OC)c(Nc2nc(-c3ccc(O)c(O)c3)cs2)c1`, the inhibition was 72.9% (active).
Regarding `COc1cc(OC)cc(C(=O)N[C@H](C(=O)Nc2nc3ccccc3[nH]2)C(C)C)c1`, the inhibition was 86% (active).
For `O=C(CCl)N(Cc1cccc([N+](=O)[O-])c1)c1cccc(Cl)c1`, the inhibition is 87.5% (active).
As for `Cc1ccc(S(=O)(=O)C2(S(=O)(=O)c3ccc(C)cc3)CCCC2)cc1`, the figure is 32.1% (active); as for `CCCn1c(NC(=O)C23CC4CC(CC(O)(C4)C2)C3)nc2ccccc21`, -7.65% (inactive); as for `CSCC(=O)N1CCCC(C(=O)c2cc(F)ccc2F)C1` (stereo not drawn), -3.79% (inactive).
For `COc1ccc(-c2csc(Nc3ccc(O)cc3)n2)cc1`, the inhibition was 63% (active).
On to `CCCc1nc2ccccc2c(=O)n1/N=C/c1ccc(O)c(O)c1`, for which the inhibition is 1.92% (inactive).
As for `COc1ccc(Cc2nnc(N/N=C/c3ccccc3O)[nH]c2=O)cc1OC`, the figure is 85.6% (active); as for `Cc1ccc(C2=NN(C)c3nc4ccccc4n3C2)cc1`, -0.44% (inactive).
For `CCC1CCCCN1CCCNC(=O)c1cc2c(Cl)nc3ccccc3c2s1` (stereo not drawn), the inhibition is 0.54% (inactive).
Regarding `O=c1oc2ccccc2cc1-c1cn(-c2ccccc2)c(=S)[nH]1`, the inhibition was 50% (active).
With `COc1cc(OC)c(C(=O)NC2CCCCCC2)cc1OC`, the inhibition was -5.51% (inactive).
Take `Oc1ccc(/C=N/Nc2ccc(C(F)(F)F)cn2)cc1O`: the inhibition is 76.2% (active).
As for `Cn1c(CCN2CCCCCC2)nc2cc(NC(=O)Nc3ccccc3)ccc21`, the inhibition is -5% (inactive).
Turning to `N#C/C=C\Oc1ccc(Cl)cc1N`, the inhibition was -2.4% (inactive).
